From PubChem BioAssay (NCI)
About 83,000 compounds went through this panel and 20% of them were active in at least one assay; those are over-represented in the sample as a whole.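 Percent growth is the endpoint: 0 to 100 indicates growth inhibition (40 means 60% inhibition), 0 means no net growth, and negative values indicate cell death.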 The source made the active and inactive calls. Rule for the calls: active = growth percent below 10; inactive = the rest.

System: OVCAR-4 ovarian
Assay: NCI-60 one-dose screen, 48 h (100 = growth as untreated, 0 = no growth, -100 = all killed)
Settings: 10 µM

Row | Structure (SMILES) | growth
1 | COc1ccc(-c2onc(N)c2-c2cc(OC)c3c(c2)OCO3)cc1 | 61.9% (inactive)
2 | C[C@]12CC[C@@H]3c4ccc(O)cc4CC[C@H]3[C@@H]1CC[C@@H]2NS(=O)(=O)c1ccc(C(F)(F)F)cc1 | 49.1% (inactive)
3 | O=C(CSc1nnc(-c2ccc(Cl)cc2)o1)Nc1ccc(C(=O)/C=C/c2ccc(Cl)cc2)cc1 | 89.3% (inactive)
4 | Cc1cc(CCNC=O)c(C)c2c1sc1ccccc12 | 85% (inactive)
5 | COc1cc2cc(Oc3ccc(NC(=O)c4ccc(Cl)c(C(F)(F)F)c4)cc3)c(C)nc2cc1OC | 42.4% (inactive)
6 | CC(C)(C)c1ccc(S(=O)(=O)N[C@H]2CC[C@H]3[C@@H]4CCc5cc(O)ccc5[C@H]4CC[C@]23C)cc1 | 51.4% (inactive)
7 | COc1cc2cc(Oc3ccc(NC(=O)c4cccc(C(F)(F)F)c4)cc3)c(C)nc2cc1OC | 43.2% (inactive)
8 | COc1ccc(/C=C2\CCCC3=C2NC(N)=NC3c2ccc(OC)c(OC)c2)cc1OC (stereo unspecified) | 53.4% (inactive)
9 | Cc1c(Cl)cccc1NC(=O)CN1CCOCC1 | 93.9% (inactive)
10 | CC(C)(C)OC(=O)N1CCc2c(sc3ncnc(N/N=C/c4ccc(Br)cc4)c23)C1 | 74% (inactive)
11 | CCCCc1oc2ccccc2c1C(=O)c1cc(I)c(OCCN(CC)CC)c(I)c1 | 10.3% (inactive)
12 | CCc1c2c(nc3ccc(OC(=O)N4CCC(N5CCCCC5)CC4)cc13)-c1cc3c(c(=O)n1C2)COC(=O)[C@]3(O)CC | 62.4% (inactive)
13 | NS(=O)(=O)Oc1ccc(-c2ccc3sccc3c2)cc1 | 97.3% (inactive)
14 | O=C(Nc1ccc(OS(=O)(=O)c2ccccc2)cc1)C1CCCCC1 | 102% (inactive)
15 | S=c1cnc2ccccc2[nH]1 | 105% (inactive)
16 | COc1cc(-c2nn(-c3cccc(NC(=O)NCCNC(=O)c4cccc(C(F)(F)F)c4)c3)cc2-c2ccncc2)ccc1Cl | 49.4% (inactive)
17 | C[C@@H](O)[C@H]1C(=O)N2C(C(=O)O)=C(SCCN=CN)C[C@H]12 | -2.15% (active)
18 | CC[C@@H](C(=O)[C@@H](C)[C@@H](O)[C@H](C)[C@@H]1O[C@@H]([C@@H](CC)C(=O)O)CC[C@@H]1C)C1O[C@]2(C=CC(=O)[C@]3(CC[C@@](C)([C@H]4CC[C@](O)(CC)[C@H](C)O4)O3)O2)[C@H](C)C[C@@H]1C (stereo partly specified) | 47.7% (inactive)

Row | Structure (SMILES) | growth
19 | CCC(c1ccc(OC)cc1)C(CC)c1ccc(O)c(CN2CCN(C)CC2)c1 (stereo unspecified) | 60.2% (inactive)
20 | COc1ccc(C(=O)N2C=Cc3ccccc3C2C#N)cc1 (stereo unspecified) | 102% (inactive)
21 | Cc1cc(SC#N)cc(C(C)(C)C)c1O | 96.1% (inactive)
22 | COc1ccc(-c2n[nH]nc2-c2cc(OC)c3c(c2OC)OCO3)cc1 | 51.8% (inactive)
23 | CN1C(C(=O)Nc2ccccn2)=C(O)c2sc(Cl)cc2S1(=O)=O | 106% (inactive)
24 | Clc1ccc2c(c1)C(N1CCNCC1)=Nc1ccccc1O2 | 41.1% (inactive)
25 | CC(C)(C)c1ccc(S(=O)(=O)N[C@H]2CC[C@H]3[C@@H]4CCc5cc(O)c([N+](=O)[O-])cc5[C@H]4CC[C@]23C)cc1 | 10.3% (inactive)
26 | COc1cc(-c2csc(NC(=O)Nc3ccc(Cl)c(C(F)(F)F)c3)n2)cc(OC)c1OC | -1.69% (active)
27 | Brc1ccc2c(c1)-c1ccccc1C1=NCCN12 | 0.91% (active)
28 | CC(C)N(CCOc1cccc(-c2nc3sccn3c2-c2ccnc(S(C)(=O)=O)n2)c1)C(C)C | 64.5% (inactive)
29 | Cc1ccc(/C=C/C(=O)C(=O)/C=C/c2ccc(C)cc2)cc1 | 98.6% (inactive)
30 | O=C(Nc1cc(Cl)cc2c1-c1ccc(Cl)cc1C2O)C(Cl)Cl (stereo unspecified) | 62.9% (inactive)
31 | COc1cc(Cc2cc(-c3ccccc3)n[nH]c2=O)cc(OC)c1OC | 70.1% (inactive)
32 | Cc1cc(C(C#N)c2ccc(Cl)cc2)c(Cl)cc1NC(=O)c1cc(I)cc(I)c1O (stereo unspecified) | 82.6% (inactive)
33 | C/C=C/C1=CN2C(=O)c3cc(OC4OC(C)C(NC)C(C)(O)C4O)c(C)c(O)c3N=C[C@@H]2C1 (stereo partly specified) | 6.69% (active)
34 | CNC(=O)c1c(I)c(NC(C)=O)c(I)c(C(=O)O)c1I | 111% (inactive)
35 | COc1ccc(Nc2cnc3cc(NS(=O)(=O)c4ccc(C)cc4)ccc3n2)cc1 | 86.5% (inactive)
36 | COc1cc(-c2nn(-c3ccc(NC(=O)NCCCNC(=O)c4ccccc4)cc3)cc2-c2ccncc2)ccc1Cl | 44.4% (inactive)
